Measurements reported in PubChem BioAssay AID1159580 (chemical genetic matrix, 2015).
The whole screen tested about 5,500 compounds, of which about 2,000 (36%) were called active. Not shown: some 18% with an inconclusive outcome. Rule as the data show it: active = normalized growth mostly below about 0.91 (no sharp cut-off); inconclusive = no clear call, values can overlap the other calls; inactive = mostly above about 0.92. This is one part of the list.

Test: chemical genetic growth profiling, strain panel (AID 1159580);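 also: tested at 20 µM; growth read once vehicle control cultures reached saturation at 30 °C; 1 = growth at the plate median or of vehicle wells; lower values mean less growth of the strain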
Settings: S. cerevisiae deletion strains, growth OD

Measured: normalized growth

Cc1nc2c(OCc3ccccc3)cccn2c1CC#N
inactive: locus YAL040C, strain CLN3, stronger effect = lower value 0.99 | locus YCL061C, strain MRC1 (second series), stronger effect = lower value 0.996 | locus YDR363W, strain ESC2, stronger effect = lower value 0.987 | locus YER002W, strain NOP16, stronger effect = lower value 0.991 | locus YGR078C, strain PAC10, stronger effect = lower value 0.996 | locus YMR263W, strain SAP30, stronger effect = lower value 1 | locus YMR307W, strain GAS1, stronger effect = lower value 0.974 | locus YNL153C, strain GIM3, stronger effect = lower value 0.994 | locus YNL175C, strain NOP13, stronger effect = lower value 0.991 | locus YNL197C, strain WHI3, stronger effect = lower value 1 | locus YNL224C, strain SQS1, stronger effect = lower value 0.995 | locus YNL322C, strain KRE1, stronger effect = lower value 1.01 | locus YOR083W, strain WHI5 (second series), stronger effect = lower value 0.97 | locus YPL241C, strain CIN2, stronger effect = lower value 1

CC(C)(C)c1cc2nc(C(F)(F)F)cc(NNC(=O)c3ccc(Cl)cc3)n2n1
inactive: locus YAR019C, strain CDC15, stronger effect = lower value 0.978 | locus YBL105C, strain PKC1, stronger effect = lower value 0.994 | locus YBR135W, strain CKS1, stronger effect = lower value 0.977 | locus YBR136W, strain MEC1, stronger effect = lower value 0.989 | locus YBR160W, strain CDC28, stronger effect = lower value 0.978 | locus YDL017W, strain CDC7, stronger effect = lower value 0.996 | locus YDL028C, strain MPS1, stronger effect = lower value 0.984 | locus YDL101C, strain DUN1, stronger effect = lower value 0.991 | locus YDL108W, strain KIN28, stronger effect = lower value 0.981 | locus YDL132W, strain cdc53, stronger effect = lower value 0.974 | locus YDL214C, strain PRR2, stronger effect = lower value 1.01 | locus YDR052C, strain DBF4, stronger effect = lower value 0.989 | locus YDR054C, strain cdc34, stronger effect = lower value 0.978 | locus YDR226W, strain ADK1, stronger effect = lower value 0.982 | locus YDR477W, strain SNF1, stronger effect = lower value 1.03 | locus YER123W, strain YCK3, stronger effect = lower value 0.999 | locus YER133W, strain GLC7, stronger effect = lower value 1.03 | locus YFL009W, strain cdc4, stronger effect = lower value 0.981 | locus YFL029C, strain CAK1, stronger effect = lower value 0.981 | locus YFR003C, strain YPI1, stronger effect = lower value 0.992 | locus YFR019W, strain FAB1, stronger effect = lower value 0.966 | locus YFR028C, strain CDC14, stronger effect = lower value 0.979 | locus YGR040W, strain KSS1, stronger effect = lower value 1.01 | locus YGR052W, strain FMP48, stronger effect = lower value 1.12 | locus YGR092W, strain DBF2, stronger effect = lower value 0.952 | locus YHR030C, strain SLT2, stronger effect = lower value 1.04 | locus YHR079C, strain IRE1, stronger effect = lower value 0.989 | locus YHR082C, strain KSP1, stronger effect = lower value 1.06 | locus YHR205W, strain SCH9, stronger effect = lower value 0.99 | locus YIL147C, strain SLN1, stronger effect = lower value 0.983 | locus YJL095W, strain BCK1, stronger effect = lower value 0.991 | locus YJL128C, strain PBS2, stronger effect = lower value 0.961 | locus YJL157C, strain FAR1, stronger effect = lower value 1.02 | locus YJR016C, strain ILV3, stronger effect = lower value 0.977 | locus YJR066W, strain TOR1 (second series), stronger effect = lower value 0.991 | locus YJR066W, strain TOR1, stronger effect = lower value 1.05 | locus YKL048C, strain ELM1, stronger effect = lower value 0.986 | locus YKL067W, strain YNK1, stronger effect = lower value 1 | locus YKL101W, strain HSL1, stronger effect = lower value 1.01 | locus YKL193C, strain SDS22, stronger effect = lower value 0.977 | locus YKL203C, strain TOR2, stronger effect = lower value 1.07 | locus YLR113W, strain HOG1, stronger effect = lower value 0.983 | locus YLR133W, strain CKI1, stronger effect = lower value 0.995 | locus YLR403W, strain SFP1, stronger effect = lower value 0.991 | locus YML070W, strain DAK1, stronger effect = lower value 1 | locus YMR001C, strain CDC5, stronger effect = lower value 0.994 | locus YMR205C, strain PFK2 (second series), stronger effect = lower value 1 | locus YMR277W, strain FCP1, stronger effect = lower value 0.973 | locus YNL006W, strain LST8, stronger effect = lower value 0.988 | locus YNL020C, strain ARK1, stronger effect = lower value 1.01 | locus YNL161W, strain CBK1, stronger effect = lower value 0.991 | locus YNL183C, strain NPR1, stronger effect = lower value 0.988 | locus YNL207W, strain RIO2, stronger effect = lower value 0.981 | locus YNL222W, strain SSU72, stronger effect = lower value 0.975 | locus YNL307C, strain MCK1 (second series), stronger effect = lower value 1 | locus YOL078W, strain AVO1, stronger effect = lower value 0.98 | locus YOL136C, strain PFK27, stronger effect = lower value 1.01 | locus YOR061W, strain CKA2, stronger effect = lower value 0.995 | locus YOR119C, strain RIO1, stronger effect = lower value 1.11 | locus YOR231W, strain MKK1, stronger effect = lower value 0.988 | locus YOR329C, strain SCD5, stronger effect = lower value 0.997 | locus YPL031C, strain PHO85, stronger effect = lower value 1.03 | locus YPL153C, strain RAD53, stronger effect = lower value 1.03 | locus YPL204W, strain HRR25, stronger effect = lower value 1.05 | locus YPL209C, strain IPL1, stronger effect = lower value 0.988 | locus YPL256C, strain CLN2, stronger effect = lower value 0.994 | locus YPR025C, strain CCL1, stronger effect = lower value 0.988 | locus YPR106W, strain ISR1, stronger effect = lower value 0.988 | locus YPR111W, strain DBF20, stronger effect = lower value 0.976 | strain NNK1, stronger effect = lower value 0.983 | strain TSCII, stronger effect = lower value 0.984
